A short description of assay [1]: A CellTox Green Cytotoxicity Assay to monitor cytotoxicity in HEK293 cells - 40 hour (AID 1224871). Further: nearly all actives have a fitted effect of over 45% in size. Further: potency means the concentration at half of the fitted maximal effect. Particulars: CellTox Green fluorescence; series mostly up to 76.8 µM. In outline:
(§1)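 HEK293 cells premixed with CellTox Green dye were seeded at 600 cells/well and left 5 h at 37 C/5% CO2 before pin transfer of 23 nL compound in DMSO. Fluorescence from dye bound to dead-cell DNA was read during 40 h treatment.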

Assay [2] is described as follows: qHTS RealTime-Glo MT Cell Viability Assay in HepG2 cells - 8 hour (AID 1224873). Further: nearly all actives have a fitted effect of over 55% in size. Further: potency means the concentration at half of the fitted maximal effect. To be noted: RealTime-Glo luminescence; series mostly up to 76.8 µM. The essentials:
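HepG2 cells (600/well) mixed with RealTime-Glo MT reagent, settled 5 h at 37 C/5% CO2 before compound addition. Nonlytic NanoLuc luminescence from viable-cell prosubstrate reduction read repeatedly during 40 h treatment at 37 C.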

Assay [3] is described as follows: qHTS RealTime-Glo MT Cell Viability Assay in HEK293 cells - 40 hour (AID 1224874). Further: nearly all actives have a fitted effect of over 50% in size. Further: potency means the concentration at half of the fitted maximal effect. To be noted: RealTime-Glo luminescence; max response: stronger effect = lower value. The essentials: (§2)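 HEK293 cells mixed with RealTime-Glo reagents (NanoLuc plus cell-permeant prosubstrate) at 600 cells/well, preincubated 5 h at 37 C/5% CO2, then given 23 nL compound in DMSO. Nonlytic luminescence from viable cells was read at 0, 8, 16, 24, 32 and 40 h.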

Assay [4] is described as follows: A CellTox Green Cytotoxicity Assay to monitor cytotoxicity in HEK293 cells - 24 hour (AID 1224875). Further: nearly all actives have a fitted effect of over 45% in size. To be noted: CellTox Green fluorescence; series mostly up to 76.8 µM. In outline:
as §1

The nature of assay [5]: A CellTox Green Cytotoxicity Assay to monitor cytotoxicity in HepG2 cells - 16 hour (AID 1224876). Further: nearly all actives have a fitted effect of over 45% in size. Further: potency means the concentration at half of the fitted maximal effect. To be noted: CellTox Green fluorescence; series mostly up to 76.8 µM. In outline: (§3)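 HepG2 cells were seeded together with the CellTox Green dye at 600 cells/well, left 5 h at 37 C/5% CO2, then given compounds in DMSO. Fluorescence from dye bound to dead-cell DNA was read repeatedly over 40 h of treatment at 37 C.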

Assay [6] in a line: A CellTox Green Cytotoxicity Assay to monitor cytotoxicity in HepG2 cells - 24 hour (AID 1224878). Further: nearly all actives have a fitted effect of over 45% in size. Further: potency means the concentration at half of the fitted maximal effect. Particulars: CellTox Green fluorescence; series mostly up to 76.8 µM. In outline:
as §3

Assay [7] is described as follows: A CellTox Green Cytotoxicity Assay to monitor cytotoxicity in HepG2 cells - 40 hour (AID 1224879). Further: nearly all actives have a fitted effect of over 40% in size. Further: potency means the concentration at half of the fitted maximal effect. Particulars: CellTox Green fluorescence; series mostly up to 76.8 µM. In outline: as §3
The nature of assay [8]: qHTS RealTime-Glo MT Cell Viability Assay in HEK293 cells - 0 hour (AID 1224880). To be noted: RealTime-Glo luminescence; series mostly up to 76.8 µM. The essentials:
as §2

The nature of assay [9]: A CellTox Green Cytotoxicity Assay to monitor cytotoxicity in HEK293 cells - 32 hour (AID 1224881). Further: nearly all actives have a fitted effect of over 40% in size. Further: potency means the concentration at half of the fitted maximal effect. To be noted: CellTox Green fluorescence; series mostly up to 76.8 µM. In outline:
as §1

Assay [10] in a line: A CellTox Green Cytotoxicity Assay to monitor cytotoxicity in HepG2 cells - 0 hour (AID 1224882). Further: nearly all actives have a fitted effect of over 35% in size. Further: potency means the concentration at half of the fitted maximal effect. To be noted: CellTox Green fluorescence; series mostly up to 76.8 µM. In outline:
as §3

A short description of assay [11]: A CellTox Green Cytotoxicity Assay to monitor cytotoxicity in HepG2 cells - 32 hour (AID 1224883). Further: nearly all actives have a fitted effect of over 50% in size. Further: potency means the concentration at half of the fitted maximal effect. To be noted: CellTox Green fluorescence; series mostly up to 76.8 µM. In outline:
as §3

The nature of assay [12]: qHTS RealTime-Glo MT Cell Viability Assay in HepG2 cells - 16 hour (AID 1224885). Further: nearly all actives have a fitted effect of over 50% in size. Further: potency means the concentration at half of the fitted maximal effect. Particulars: RealTime-Glo luminescence; series mostly up to 76.8 µM. In outline:
(§4)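 Cell number in HepG2 cultures estimated from NanoLuc luminescence generated by metabolic reduction of a prosubstrate by living cells. The homogeneous, nonlytic format allowed repeated reads at 0, 8, 16, 24, 32 and 40 h of compound exposure.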

Assay [13] can be described thus: qHTS RealTime-Glo MT Cell Viability Assay in HEK293 cells - 8 hour (AID 1224887). Further: nearly all actives have a fitted effect of over 50% in size. Further: potency means the concentration at half of the fitted maximal effect. Particulars: RealTime-Glo luminescence; series mostly up to 76.8 µM. The essentials:
as §2

The nature of assay [14]: A CellTox Green Cytotoxicity Assay to monitor cytotoxicity in HEK293 cells - 16 hour (AID 1224888). Further: nearly all actives have a fitted effect of over 35% in size. Particulars: CellTox Green fluorescence; series mostly up to 76.8 µM. In outline:
as §1

The nature of assay [15]: qHTS RealTime-Glo MT Cell Viability Assay in HepG2 cells - 0 hour (AID 1224889). Further: nearly all actives have a fitted effect of over 50% in size. Further: potency means the concentration at half of the fitted maximal effect. Particulars: RealTime-Glo luminescence; series mostly up to 76.8 µM. In outline: as §4
The nature of assay [16]: A CellTox Green Cytotoxicity Assay to monitor cytotoxicity in HepG2 cells - 8 hour (AID 1224890). Further: nearly all actives have a fitted effect of over 45% in size. Further: potency means the concentration at half of the fitted maximal effect. Particulars: CellTox Green fluorescence; series mostly up to 76.8 µM. The essentials: as §3
Assay [17] can be described thus: qHTS RealTime-Glo MT Cell Viability Assay in HEK293 cells - 16 hour (AID 1224872). Particulars: RealTime-Glo luminescence; series mostly up to 76.8 µM. In outline: (§5)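 Homogeneous bioluminescent viability format in HEK293 cells (600 cells/well). Following 5 h at 37 C/5% CO2, 23 nL compound was pintooled; the signal was measured repeatedly during 40 h incubation.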

Assay [18] is described as follows: qHTS RealTime-Glo MT Cell Viability Assay in HepG2 cells - 32 hour (AID 1224877). Further: nearly all actives have a fitted effect of over 55% in size. Particulars: RealTime-Glo luminescence; series mostly up to 76.8 µM. In outline: as §4
Assay [19] in a line: A CellTox Green Cytotoxicity Assay to monitor cytotoxicity in HEK293 cells - 8 hour (AID 1224884). Further: nearly all actives have a fitted effect of over 35% in size. Particulars: CellTox Green fluorescence; series mostly up to 76.8 µM. In outline: as §1
The nature of assay [20]: qHTS RealTime-Glo MT Cell Viability Assay in HEK293 cells - 24 hour (AID 1224886). Further: nearly all actives have a fitted effect of over 50% in size. Further: potency means the concentration at half of the fitted maximal effect. To be noted: RealTime-Glo luminescence; series mostly up to 76.8 µM. The essentials:
as §5

Structures are written as SMILES. Several values for one entry are separate records, joined by “and”; a condition that tells them apart may be missing. Identical values can stand only once. Results filed as inconclusive are left out. Some structures have more than one record in an assay (separate samples or runs), and their calls can disagree. Activity calls are given as the source filed them. The call rests on the fitted dose curve; in most records, active means well fitted curve in the direction sought with a large enough effect in the repeat runs; inconclusive means weak or mixed curves; inactive means no such curve, though single readings can be large; an effect the other way counts as inactive or inconclusive.
On the % scale 0 is the no-effect control and ±100 the full control effect.

For the compound `CCCCCCCC/C=C\CCCCCCCC(=O)O`, the Potency result in [1], in [2], in assay [4], in [5], in assay [6] and in assay [7] was “inactive” each time. The Potency entry in [8], in assay [9], in assay [10], in assay [11], in assay [12] and in assay [13] was “inactive” each time. Also, the Potency result in assay [14], in assay [15] and in assay [16] was “inactive” throughout. In addition, the max response in [3] is 12.6% (inactive) and 4.42% (inactive).

As to `CC1=CC(C)(C)Nc2ccccc21`, the Potency entry in assay [17], in assay [2], in assay [4], in assay [5], in [18] and in assay [6] was “inactive” in each case. Further, the Potency entry in [8], in assay [9], in [10], in assay [11], in assay [19] and in assay [12] was “inactive” in each case. The Potency result in [13], in [14], in assay [15] and in assay [16] was “inactive” in each case. The max response in assay [3] is 5.64% (inactive) and -19.8% (inactive).

On to `C=CC(C)(O)CCC=C(C)C` (configuration not stated), for which the Potency result in assay [1], in [2], in [4], in [5], in assay [6] and in [7] was “inactive” in each case. Besides, the Potency entry in assay [8], in [9], in assay [10], in assay [11], in assay [19] and in assay [12] was “inactive” each time. Further, the Potency entry in [13], in assay [14], in [15] and in assay [16] was “inactive” in each case. Also, in [3], the max response was 3.03% (inactive) and 9.35% (inactive).

For `CC(=O)O[C@]1(C(C)=O)CC[C@H]2[C@@H]3C=C(C)C4=CC(=O)CC[C@]4(C)[C@H]3CC[C@@]21C`, the Potency entry in [1], in assay [2], in assay [4], in assay [5], in assay [6] and in [7] was “inactive” throughout. Also, the Potency entry in assay [9], in [10], in assay [11], in [19], in assay [12] and in [13] was “inactive” each time. Further, the Potency entry in [14] and in assay [16] was “inactive” throughout. Moreover, the Potency in assay [3] was 19.5 µM (active) and 10.7 µM (active); in [20], 19.5 µM (active); in assay [15], 347 nM (active) and 952 nM (active).

With `COC(=O)CC(=O)OC`, the Potency entry in assay [1], in assay [2], in assay [4], in assay [5], in assay [18] and in assay [6] was “inactive” in each case. The Potency entry in assay [9], in assay [10], in [11], in [12], in assay [20] and in assay [13] was “inactive” in each case. The Potency entry in assay [14], in assay [15] and in assay [16] was “inactive” each time. Moreover, the max response in assay [3] is 2.65% (inactive) and 1% (inactive).

As for `NCCOCCO`, the Potency entry in assay [1], in assay [2], in [4], in assay [5], in assay [18] and in assay [6] was “inactive” throughout. Further, the Potency result in assay [7], in assay [9], in [10], in assay [11], in assay [12] and in assay [20] was “inactive” in each case. The Potency entry in assay [13], in [14], in assay [15] and in assay [16] was “inactive” throughout. In addition, in assay [3], the max response is 6.45% (inactive) and 5.26% (inactive).

Take `C=C1C[C@H]2[C@@H]3C=C(C)C4=CC(=O)CC[C@]4(C)[C@H]3CC[C@]2(C)[C@@]1(OC(C)=O)C(C)=O`: the Potency entry in assay [1], in assay [2], in assay [4], in assay [5], in assay [18] and in assay [6] was “inactive” each time. The Potency result in [9], in assay [10], in [11], in assay [12], in [13] and in assay [14] was “inactive” throughout. The Potency entry in assay [16] was “inactive”. For the same compound, the Potency in assay [15] was 1.41 µM (active) and 6.01 µM (active).

Consider `Nc1ccc2c(c1)C(=O)c1ccccc1C2=O`, for which the Potency in assay [1] is 30.3 µM (active) and inactive. Also, the Potency result in assay [2], in assay [4], in assay [5], in assay [18], in [6] and in [7] was “inactive” each time. For the same compound, the Potency result in assay [9], in assay [10], in assay [11], in assay [19], in assay [12] and in assay [13] was “inactive” throughout. For the same compound, the Potency entry in assay [14], in assay [15] and in assay [16] was “inactive” throughout. Further, in [3], the max response was -23.1% (inactive) and -12.6% (inactive).

Consider `Cc1ccc(S(=O)(=O)O)cc1C`, for which the Potency entry in assay [1], in assay [2], in assay [4], in [5], in assay [18] and in assay [6] was “inactive” throughout. Moreover, the Potency entry in assay [7], in assay [8], in assay [9], in [10], in assay [11] and in assay [12] was “inactive” in each case. In addition, the Potency result in assay [20], in [13], in [14], in assay [15] and in [16] was “inactive” throughout. Also, in [3], the max response is -0.252% (inactive) and 9.18% (inactive).

For `C1CN(SSN2CCOCC2)CCO1`, the Potency in [1] is 54.4 µM (active) and inactive; in assay [9], 48.5 µM (active) and inactive. Further, in assay [3], the max response is -14.4% (inactive). Also, the Potency entry in [5], in assay [18], in assay [6], in assay [10], in assay [11] and in assay [19] was “inactive” each time. Further, the Potency result in assay [12], in assay [13], in assay [14], in [15] and in assay [16] was “inactive” throughout.

In the case of `COc1ccc(-c2coc3cc(O)cc(O)c3c2=O)cc1`, the Potency result in assay [1], in assay [2], in assay [4], in assay [9], in assay [10] and in [19] was “inactive” each time. Moreover, the Potency entry in [12], in assay [14], in [15] and in assay [16] was “inactive” in each case. Also, the Potency in [3] is 49.4 µM (active); in [7], 55.4 µM (active).

With `C[C@]12CC[C@@H]3c4ccc(O)cc4CC[C@H]3[C@@H]1CC[C@@H]2O`, the Potency entry in assay [1], in [2], in assay [4], in assay [5], in [18] and in assay [6] was “inactive” each time. Further, the Potency entry in [8], in assay [9], in assay [10], in assay [19], in [12] and in assay [13] was “inactive” in each case. The Potency entry in assay [14], in [15] and in [16] was “inactive” in each case. Moreover, the Potency in assay [3] is 17.3 µM (active) and 21.9 µM (active); in [11], 43.6 µM (active) and inactive; in assay [20], 19.5 µM (active).

`Nc1ccc(N)c(Cl)c1`: the Potency result in assay [1] was “inactive and 38.9 µM (active)”; in [2], “inactive and 49 µM (active)”; in [5], “inactive and 27.5 µM (active)”; in [6], “inactive and 43.6 µM (active)”; in assay [7], “inactive and 43.6 µM (active)”; in assay [9], “inactive and 27.5 µM (active)”. In addition, the Potency result in assay [10] was “inactive and 38.9 µM (active)”; in assay [11] it was “inactive and 43.6 µM (active)”; in [12], “inactive and 43.6 µM (active)”; in [13] it was 21.8 µM (active) and 43.6 µM (active); in assay [16], “inactive and 38.9 µM (active)”. Moreover, in assay [3], the max response was -27.4% (inactive) and -12.8% (inactive). The Potency result in assay [8] and in assay [15] was “inactive” throughout.
